Screens from PubChem BioAssay.
HRas wt GTP bind – human HRas wildtype GTP binding, change in either direction. P01112. GST-Ras wt beads, Bodipy-FL-GTP binding, flow cytometry; actives lie on both sides. GTP binding activity, % at 10 µM. 190,000 tested, 0.14% active. AID 759;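 active = GTP binding activity at least 20% away from the 100% baseline, either lowered as inhibitor or raised as activator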
Target sequence (P01112 whole entry, looked up): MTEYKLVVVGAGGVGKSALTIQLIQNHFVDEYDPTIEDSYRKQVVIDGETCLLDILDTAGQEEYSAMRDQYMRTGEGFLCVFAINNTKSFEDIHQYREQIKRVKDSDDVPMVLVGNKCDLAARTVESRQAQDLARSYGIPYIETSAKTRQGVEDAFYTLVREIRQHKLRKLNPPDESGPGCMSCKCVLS
Cdc42 wt – changes GTP binding to wildtype human Cdc42. P60953. GST-Cdc42 beads, Bodipy-GTP binding, flow cytometry; actives lie on both sides. percent activity (GTP binding), % at 10 µM. 190,000 tested, 0.2% active;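 active = percent activity GTP binding at least 20 points away from the 100% baseline, either down as inhibitor or up as activator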;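 also: median bead fluorescence of bound Bodipy-FL-GTP at 100 nM; below 100% means less GTP binding so inhibitor and above means activator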
Target sequence (P60953 whole entry, looked up): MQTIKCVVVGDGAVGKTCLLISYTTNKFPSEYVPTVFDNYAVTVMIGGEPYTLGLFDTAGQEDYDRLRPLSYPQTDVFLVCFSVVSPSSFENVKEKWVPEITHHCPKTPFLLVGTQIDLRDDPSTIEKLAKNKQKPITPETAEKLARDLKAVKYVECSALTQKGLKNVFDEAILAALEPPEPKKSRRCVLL
Rab7 wt modul – modulators of GTP binding to dog Rab7 wildtype GTPase; AID 758; GTP binding activity (percent of control), % at 10 µM; GST-Rab7 beads, fluorescent GTP binding, flow cytometry; actives lie on both sides; untreated = 100%, excess cold GTP = 0%; 190,000 tested, 0.055% active;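 active = fluorescent GTP binding to Rab7 beads changed by at least 20 points from the 100% baseline, either direction, mostly lower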;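 also: median green fluorescence of bound Bodipy-FL-GTP per Rab7 bead population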
Rac1 mut GTP – alters GTP binding to activated mutant human Rac1; percent activity (GTP binding), % at 10 µM; AID 764; P63000; GST-Rac1 activated beads, fluorescent GTP binding, flow cytometry; actives lie on both sides; 100% means binding = to untreated wells; 190,000 tested, 0.11% active;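 active = GTP binding at least 20 percentage points away from the 100% baseline, in either direction, so actives lie on both sides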
Rab2 wt GTP – changes GTP binding to wildtype dog Rab2A, up or down | GTP binding activity, % at 10 µM | GST-Rab2 wt beads, Bodipy-GTP binding, flow cytometry | 190,000 tested, 0.19% active | P61105;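 active = GTP binding activity at least 20 points away from 100%, either lowered or raised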
Rac1 wt modul – human Rac1 wildtype GTP binding, inhibitors and activators | GST-Rac1 beads, fluorescent GTP binding, flow cytometry; actives lie on both sides; 0 = cold GTP competed, 100 = untreated | 190,000 tested, 0.27% active | GTP binding activity (% of control), % at 10 µM | AID 757;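 active = GTP binding activity at least 20 points away from the 100% control level, either lower or higher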
Of the large screens only hits and unclear results are named; the others gave an inactive call; [ ] = remark or other dose. Hits are enriched below; roughly 0.37% of the tested compounds scored in any of these assays.

N=c1oc2ccc3ccccc3c2cc1-c1nc(-c2ccccc2)cs1	Rab2 wt GTP 79, Rac1 wt modul 79
CCOC(=O)C1(CC2CCCCO2)CCN(S(=O)(=O)c2c(C)nn(C)c2C)CC1 (stereo unspecified)	none
COc1ccc(-n2cc(-c3ccccc3)c3c(=O)[nH]cnc32)cc1	Rac1 wt modul 121[activator]
O=S1(=O)N=C(N(CCO)/N=C/c2ccccc2)c2ccccc21	HRas wt GTP bind 72, Cdc42 wt 71, Rab2 wt GTP 70, Rac1 wt modul 70
O=C(CCOc1ccccc1)Nc1nnc(-c2ccc3c(c2)OCCO3)o1	none
COc1ccc(CC(=O)c2ccccc2C(=O)O)cc1	HRas wt GTP bind 126[activator], Cdc42 wt 140[activator], Rab7 wt modul 125[activator], Rac1 mut GTP 131[activator], Rab2 wt GTP 130[activator], Rac1 wt modul 143[activator]
CCn1cc(C(=O)O)c(=O)c2cc(F)c(N/N=C/c3ccccc3)cc21	Rac1 wt modul 76.0
COc1ccc(/C=N/NC(=S)Nc2cc(S(=O)(=O)N3CCOCC3)ccc2N2CCOCC2)cc1O	Rac1 wt modul 136.0[activator]
Cc1ccc(N=Nc2c(=O)[nH]n3c(C)cc(C)nc23)cc1	none
CCOc1ccc(C2C(C(=O)O)CCC(=O)N2C2CCCCC2)cc1 (stereo unspecified)	HRas wt GTP bind 72.0, Cdc42 wt 72.0, Rab7 wt modul 74.0, Rac1 mut GTP 73.0, Rab2 wt GTP 73.0, Rac1 wt modul 71.0
Cc1[nH]n2c(=O)c3c(nc2c1-c1ccc(F)cc1)CCCC3	none
CCNC(=O)CSc1nc2ccccc2c(=O)n1-c1cc(OC)ccc1OC	none
NS(=O)(=O)c1ccc(N2N=C(c3ccccc3)CC2c2cccc(F)c2)cc1 (stereo unspecified)	Cdc42 wt 61
CCN1CCN(c2nc3c(c(=O)n(C)c(=O)n3C)n2Cc2cccc3ccccc23)CC1	Rac1 wt modul 120[activator]
O=c1c2ccccc2nc2c3ccccc3c(NCc3cccnc3)nn12	HRas wt GTP bind 75.0, Cdc42 wt 72.0, Rab2 wt GTP 72.0, Rac1 wt modul 69.0
Clc1ccc(Cn2ncc3c(N4CCCC4)ncnc32)cc1	none
Cc1onc(-c2ccccc2Cl)c1C(=O)Nc1sc2c(c1C(N)=O)CCC(C)C2 (stereo unspecified)	none
Cc1nc(NCc2ccccn2)c2ccccc2n1	none
O=c1c2ccccc2c(=O)n(Cc2ccccc2)n1Cc1ccccc1	none
CCOC(=O)c1cnc2c(C#N)cnn2c1N	HRas wt GTP bind 72, Cdc42 wt 77, Rab2 wt GTP 73, Rac1 wt modul 73
S=C(Nc1ccc(Oc2ccccc2)cc1)NC1CCCCC1	Rac1 wt modul 141[activator]
CCN(CC)c1ccc2c(c1)oc(=O)c1c(Cl)cc(=O)oc12	Rac1 mut GTP 78.0
COc1ccc(C(=O)Nc2nc3ccccc3[nH]2)cc1S(=O)(=O)N1CCOCC1	Cdc42 wt 78, Rab2 wt GTP 77
Cc1nn(Cc2ccc(Cl)cc2Cl)c(C)c1NC(=O)NC12CC3CC(CC(C3)C1)C2	none
Cc1csc(NC(=O)c2cc(=O)[nH]c3ccc(S(=O)(=O)N4CCOCC4)cc23)n1	Rab2 wt GTP 79.0, Rac1 wt modul 75.0
Cc1cc(C)c2nc(NNC(=O)c3cc(=O)c4ccccc4o3)sc2c1	Cdc42 wt 77, Rac1 mut GTP 71, Rab2 wt GTP 79
COc1ccccc1N1CCN(C(=O)CCCN2C(=O)c3cccc4cccc(c34)C2=O)CC1	none
O=S1(=O)N=C(N(CCO)/N=C/c2ccncc2)c2ccccc21	HRas wt GTP bind 67, Cdc42 wt 64, Rac1 mut GTP 76, Rab2 wt GTP 66, Rac1 wt modul 56
CN1CCN(S(=O)(=O)c2ccc(NC(=S)NC(=O)C(C)(C)C)cc2)CC1	none
Cc1nonc1OCCn1c([N+](=O)[O-])cnc1C	none
CS(=O)(=O)c1ccc(C(=O)OCC(=O)NC(=O)C2CCCCC2)cc1[N+](=O)[O-]	Cdc42 wt 68.0, Rac1 mut GTP 71.0
S=C(Nc1ccc(Oc2ccccc2)cc1)NC1CCCCCC1	Cdc42 wt 79
COc1cc2c(cc1OC)-c1cc(N3CCCCCC3)nc(=O)n1CC2	none
Cc1nn(-c2ccccc2)c(Cl)c1CN(C(=O)CCl)c1cccc2ccccc12	none
Cc1ccc(Nc2c(F)c(F)c(F)c(F)c2C(=O)O)cc1	Cdc42 wt 128[activator], Rac1 mut GTP 130[activator], Rab2 wt GTP 127[activator], Rac1 wt modul 141[activator]
CC(=O)Nc1ccnc(-c2cccnc2)n1	none
CC(=O)Nc1ccc(Nc2ccc3c4c(cc(=O)n3C)-c3ccccc3C(=O)c24)cc1	Rac1 wt modul 77
COc1ccc(Nc2nc(-c3c(C)nc4ncccn34)cs2)cc1	HRas wt GTP bind 77.0, Cdc42 wt 76.0, Rab2 wt GTP 76.0, Rac1 wt modul 65.0
CCCc1cc(N2CCN(C(=O)c3ccco3)CC2)n2c(nc3ccccc32)c1C#N	Rab2 wt GTP 79.0
Cc1cc(N/N=C/c2ccc(O)cc2O)nc(-c2ccccc2O)n1	HRas wt GTP bind 79, Rab2 wt GTP 77, Rac1 wt modul 71
COc1cccc(NC(=O)COC(=O)/C=C/c2ccc(Cl)cc2Cl)c1	Cdc42 wt 79, Rab2 wt GTP 79, Rac1 wt modul 77
CCOc1cccc(Nc2cc3n(c(=O)n2)CCc2cc(OC)c(OC)cc2-3)c1	Rac1 wt modul 78.0
Nc1[nH]n(-c2ccccc2)c(=O)c1N=Nc1ccc2c(c1)OCCO2	none
O=C(NC(=S)Nc1ccc2c(c1)OCCO2)c1cccc2ccccc12	none
Cc1c(C(=O)N/N=C/c2ccc(O)c(Br)c2)sc(N)c1C#N	Rab2 wt GTP 79.0, Rac1 wt modul 76.0
O=C(CN1CCN(Cc2ccccc2)CC1)N/N=C/c1c[nH]c2ccccc12	none
Cc1ccccc1NC(=O)COC(=O)c1ccc(S(C)(=O)=O)c([N+](=O)[O-])c1	none
CCN(CC)S(=O)(=O)c1ccc(C(=O)OCn2nnc3ccccc3c2=O)cc1	none
C=CCNC(=O)c1ccc(OC2CCN(S(=O)(=O)N(C)C)CC2)cc1	none
COc1c(C)cccc1C(=O)NC(=S)Nc1ccc2c(c1)Cc1ccccc1-2	Cdc42 wt 77.0, Rac1 mut GTP 74.0, Rab2 wt GTP 75.0, Rac1 wt modul 77.0
Cc1nc2ncccn2c1-c1csc(Nc2ccccc2)n1	HRas wt GTP bind 59.0, Cdc42 wt 67.0, Rab2 wt GTP 62.0, Rac1 wt modul 60.0
O=C(NC1CCCCCC1)c1cc(=O)[nH]c2ccc(S(=O)(=O)N3CCOCC3)cc12	none
S=C(Nc1ccc(Oc2ccc(NC(=S)NC3CCCCC3)cc2)cc1)NC1CCCCC1	none
COc1cc2c(cc1OC)-c1cc(NC3CCCCCC3)nc(=O)n1CC2	HRas wt GTP bind 75.0, Cdc42 wt 77.0, Rab2 wt GTP 75.0
